Hits are enriched below; roughly 1.8% of the tested compounds scored in any of these assays.
VDR inh – vitamin D3 receptor (human) inhibition. P11473. VDR-SRC2-3 peptide fluorescence polarization, 2 h. Potency, µM, for the others: max response, negative = inhibition, actives largely listed as inhibitors. hit rate 0.93% among 400,000. AID 504847
Target sequence (P11473 whole entry, looked up): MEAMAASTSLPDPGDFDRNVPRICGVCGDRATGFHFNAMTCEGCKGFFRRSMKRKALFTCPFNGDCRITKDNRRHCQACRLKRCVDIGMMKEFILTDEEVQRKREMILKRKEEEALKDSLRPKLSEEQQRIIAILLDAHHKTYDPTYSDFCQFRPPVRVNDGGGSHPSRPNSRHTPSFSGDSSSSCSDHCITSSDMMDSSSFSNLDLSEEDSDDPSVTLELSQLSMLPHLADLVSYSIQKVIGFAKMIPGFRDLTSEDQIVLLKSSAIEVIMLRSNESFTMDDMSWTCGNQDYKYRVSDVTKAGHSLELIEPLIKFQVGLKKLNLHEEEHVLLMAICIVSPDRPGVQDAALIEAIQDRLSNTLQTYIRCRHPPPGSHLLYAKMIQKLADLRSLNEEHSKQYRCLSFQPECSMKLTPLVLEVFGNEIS
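Two reagent solutions held at 4 deg C in the dark were dispensed, compounds pinned at 23 nl, and the mixture incubated 2 h at room temperature. Read-out: fluorescence polarization of VDR–SRC2-3 peptide binding.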
TrxR1 substrate – substrates of rat thioredoxin reductase 1; O89049; purified TrxR1 substrate turnover, NADPH consumption readout; Potency, µM (highest dose often 114 µM), for inactives: at the top dose activity change, negative = substrate turnover; AID 588456; hit rate 0.01% among 390,000; also: nearly all actives have a fitted effect of over 50% in size
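Rat TrxR1, dispensed at 90 nM, was prereduced with 400 uM NADPH (final) for 5 min at ~22 deg C, then incubated with compound 15 min before 400 uM selenite. A first-read NADPH fluorescence drop versus no-compound background flagged substrates.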
KAT2A inh – blocks human GCN5L2 histone acetyltransferase; Q92830; GCN5L2 HAT assay, ThioGlo1 CoA-SH fluorescence; Potency, µM (titrated, usually from 58.9 µM), without a hit: at the highest dose activity change, negative = inhibition, hits mostly inhibitors; hit rate 0.21% among 390,000; AID 504327
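Fluorescence readout, Ex340nm/Em540nm: ThioGlo1 (50uM final) reacts with free CoA thiol released as 20nM GCN5L2 acetylates H3(1-25) peptide (75uM) using acetyl-CoA (70uM). Compound and enzyme sat 15 min beforehand; 20 min room-temperature reaction.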
rTrxR1 inhibitor – rat TrxR1 inhibition; Potency, µM (series often up to 114 µM), for the others: at the top dose activity change, negative = inhibition, most hits filed as inhibitors; AID 588453; hit rate 1% among 390,000; recombinant rTrxR1, NADPH fluorescence consumption, selenite substrate; also: nearly all actives have a fitted effect of over 65% in size
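Rat TrxR1 (90 nM in the dispensed reagent) was pre-reduced with 400 uM NADPH for 5 min at room temperature, then incubated with compound for 15 min. After 400 uM selenite was added, NADPH fluorescence (Ex 340/Em 450 nm) was followed for 8 min.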
An asterisk follows results filed as active; ? = inconclusive; · = no result given; [ ] = dose if it differs, or a comment. Calls follow the shape of the dose curve; as a rule, active = well fitted curve in the direction sought with a large enough effect; inconclusive = small, poorly fitted or top-dose-only effect, or another doubt; inactive = no such curve, though single readings can be large; an effect the other way counts as inactive or inconclusive. % is scaled to controls: 0 for no effect and ±100 for the full control effect; potency is read from the fitted curve at half-maximal effect.

SMILES | VDR inh | TrxR1 substrate | KAT2A inh | rTrxR1 inhibitor
O=C1c2cc(CO)cc(O)c2C(=O)c2c(O[C@@H]3OC(CO)[C@@H](O)[C@@H](O)[C@@H]3O)cccc21 (some centres not stated) | -4% | 3% | · | 17%
COc1ccc(NC(=O)c2c(NCc3cccs3)sc3c2CCCC3)cc1 | -5% | -7%[57.1 µM] | -3% | -13%[57.1 µM]
CCOC(=O)c1c(-c2ccsc2)csc1N | -29% | -2% | 3% | 14%
CCCN1CNc2c(c(=O)[nH]c(=S)n2CCc2ccsc2)C1 | -9% | 1% | · | -9%
O=C(COC(=O)c1ccc([N+](=O)[O-])o1)Nc1ccc(F)cc1 | 3% | 0% | -2% | 25µM*
Cc1ccc(N2C(S)=C(C#N)C(=O)NC23CCCCC3)cc1 | 32µM* | -2% | 1% | -16%
C[n+]1ccc(/C=C/c2ccc([N+](C)(C)C)cc2)c2ccccc21 | · | -12% | · | -33%
Clc1ccccc1-c1nnc2sc(CCc3ccccc3)nn12 | 50µM* | 7% | -11% | -18%
CN(C)CCCN(C(=O)COc1ccc(Cl)cc1)c1nc2ccc(F)cc2s1 | 5% | 0% | -8% | 5%
O=C(O)c1cccc(Nc2ccc([N+](=O)[O-])c3nonc23)c1 | 10% | 0%[57.1 µM] | 2% | 7%[57.1 µM]
C#CCOCCOCCOCCNc1nc(N2CCN(C(=O)[C@H](CCCCN)n3cc(C(N)[C@H](C)CC)nn3)CC2)nc(N2CCN(C(=O)[C@H](CCC(=O)O)n3cc(C(N)[C@H](C)CC)nn3)CC2)n1 (some centres not stated) | -18% | 2% | 2% | 56µM*
COc1ccc(C2C(C(C)=O)=C(C)N=c3s/c(=C/c4ccc5c(c4)OCO5)c(=O)n32)cc1 (configuration not stated) | · | · | -21% | ·
COc1c(Cl)cc(Cl)cc1C(=O)Nc1cccc(-c2nc3ccccc3o2)c1C | -2% | 2% | 5% | 2%
OCc1ccc(-c2ccc(-c3ccc(CO)s3)o2)s1 | 10µM* | · | ? | ·
CCNC(=O)N1CCN(/[N+]([O-])=N/Oc2ccc([N+](=O)[O-])cc2[N+](=O)[O-])CC1 | · | -7% | · | 14µM*
COc1ccccc1-c1ccc(/C=C2\C=CC(=O)O2)o1 | -18% | 2%[57.1 µM] | -28% | 14µM*
COC(=O)[C@@]1(C)[C@H]2C(=O)N(Cc3ccccc3)C(=O)[C@H]2[C@H]2CN=C(SCc3ccccc3)N21 | -13% | 6% | -11% | 31%
O=C1C=CC2=C3c4cc(O)c(O)cc4C[C@@]3(O)COC2=C1 | 11µM* | · | · | ·
Cc1c(NC(=O)C23CC4CC(CC(C)(C4)C2)C3)c(=O)n(-c2ccccc2)n1C | 10% | 11%[57.1 µM] | 20µM* | 16%[57.1 µM]
Cc1ccccc1S(=O)(=O)Cc1ccc(C(=O)N(C)C2CCCCC2)o1 | -1% | 4% | -16% | 56µM*
Cc1ccc(CNC(=O)COC(=O)c2ccccc2OCC(=O)Nc2ccc(Br)cc2)cc1 | · | 8% | · | 28%
CN(C)c1ccc(/C=N\Nc2ccc([N+](=O)[O-])cc2[N+](=O)[O-])cc1Br | · | -4% | · | 7%
CS(=O)(=O)c1nc(S(=O)(=O)c2ccc(Cl)cc2)c(N2CCC(C(N)=O)CC2)s1 | -2% | -11% | -4% | 32µM*
O=C(C[N+]12CN3CN(CN(C3)C1)C2)c1ccc(Br)cc1 | · | 1% | · | -21%
Cc1cccc(NC(=O)Cc2ccc(NC3=NC4CS(=O)(=O)CC4S3)cc2)c1 (configuration not stated) | -3% | 2%[57.1 µM] | 22µM* | 10%[57.1 µM]
Cc1oc(-c2ccc(Cl)cc2)nc1CS(=O)CC(=O)NCCCN1CCN(Cc2ccccc2)CC1 (configuration not stated) | -4% | 2% | -5% | -24%
CCOC(=O)/C=C/CCC/C=C/C(=O)c1ccccc1 | 8.9µM* | · | · | ·

Source: PubChem
